# Records with an inconclusive call do not appear. Values without a mark were called inactive. Activity calls are given as the source filed them. Calls come from the whole dose curve; tested in HEK293 reporter line.
# Assay: qHTS for Inhibitors of the Functional Ribonucleoprotein Complex (vRNP) of Lassa (LASV) Arenavirus: LASV Primary Screen - GLuc reporter signal (AID 1347082); note: nearly all actives have a fitted effect of over 60% in size
# Conditions: LASV minigenome vRNP, Gaussia luciferase reporter; series mostly up to 57.5 µM; activity change, negative = inhibition: at the top concentration
# % is set by controls: 0 for no effect and ±100 for the full control effect; potency is the fitted concentration of half-maximal effect.
SMILES,"activity change, negative = inhibition",Potency
CC(=O)O[C@@]12CO[C@@H]1C[C@@H](O)[C@@]1(C)C(=O)[C@H](O)C3=C(C)[C@@H](OC(=O)[C@H](O)[C@@H](NC(=O)c4ccccc4)c4ccccc4)C[C@@](O)([C@@H](OC(=O)c4ccccc4)C12)C3(C)C (stereo not given in full),-25.4%,–
C=C1C(=O)O[C@@H]2C[C@@H](C)[C@H]3C=CC(=O)[C@]3(O)C[C@@H]12,-25.8%,–
CN(C(=O)c1ccc(F)cc1C(F)(F)F)C1CCN(c2nnc(-c3ccnn3C)c3ccccc23)CC1,-27.1%,–
COc1cc2c(cc1OC)-c1c(OC)c(OC)c(OC)c3ccnc(c13)C2=O,-2.88%,–
CO[C@H]1O[C@@H]2O[C@@]3(C)CC[C@@H]4[C@@H](C)CC[C@@H]([C@H]1C)[C@@]24OO3,-8.89%,–
CCN(CC)CCCCNc1ncc2c(n1)N(C)C(=O)N(c1c(Cl)c(OC)cc(OC)c1Cl)C2,–,34.3 µM (active)
O=C(/C=C/c1ccccc1)NCCc1ccccc1,-1.92%,–
COc1ccc([C@@H]2CC(=O)c3c(O)cc(O[C@@H]4O[C@H](CO)[C@@H](O)[C@H](O)[C@H]4OC4O[C@@H](C)[C@H](O)[C@@H](O)[C@H]4O)cc3O2)cc1O (stereo not given in full),-0.678% [at 24.7 µM],–
COc1cccc2c1C1COC3C4CC(C(=O)O)C(C(C2)N13)N4C (stereo not given),-31.8%,–
COC(=O)C1C2CC3c4[nH]c5cc(OC)ccc5c4CCN3CC2CC(O)C1OC (stereo not given),13%,–
CNCCCCc1cnc(C)c2[nH]c3ccccc3c12,-10.6%,–
CC(C)OC(=O)CCCC=CC[C@@H]1[C@H](C=C[C@@H](O)COc2cccc(C(F)(F)F)c2)[C@H](O)C[C@@H]1O,–,38.5 µM (active)
CCCCCC(=O)N[C@@H](c1ccccc1)[C@@H](O)C(=O)O[C@H]1C[C@@]2(O)[C@@H](OC(=O)c3ccccc3)C3[C@](C)(C(=O)[C@H](O)C(=C1C)C2(C)C)[C@@H](OC1OCC(O)C(O)C1O)C[C@H]1OC[C@@]31OC(C)=O (stereo not given in full),-11.4%,–
CON=C(C(=O)N[C@@H]1C(=O)N2C(C(=O)O)=C(CSC(=O)c3ccco3)CS[C@H]12)c1csc(N)n1,-3.53%,–
COC(/C(C)=C/C=C/C(C)=C/c1coc(C)n1)C(C)C1CC(O)C2(C)OC2C=CC(C)C2CC(CC(=O)O2)CC2OC2C(=O)O1 (stereo not given),6.14%,–
CC(C)c1oc(=O)cc2c1[C@@H](O)[C@H]1OC(=O)[C@@]3(C)CC[C@@H](O)[C@@]2(C)C13 (stereo not given in full),–,5.62 µM (active)
CCCNC(=O)[C@H]1O[C@H]1C(=O)N[C@H](C(=O)N1CCC[C@@H]1C(=O)OC)C(C)CC (stereo not given in full),–,27.3 µM (active)
C[C@H]1CCC[C@@H](O)CCC/C=C/c2cc(O)cc(O)c2C(=O)O1,-33.2%,–
C[C@]12CC[C@H](O)C[C@H]1CC[C@@H]1C2CC[C@]2(C)[C@@H](C3=CC(=O)OC3)[C@@H](O)C[C@]12O (stereo not given in full),–,6.31 µM (active)
CC(=O)O[C@@]12CO[C@@H]1C[C@H](O)[C@@]1(C)C(=O)[C@H](O)C3=C(C)[C@@H](O)C[C@@](O)([C@@H](OC(=O)c4ccccc4)C12)C3(C)C (stereo not given in full),-6.75%,–

SMILES,"activity change, negative = inhibition",Potency
CO[C@H]1[C@@H](O)[C@@H](C)O[C@H](O[C@H]2[C@H](Oc3cccc4c(O)c5c(=O)oc6ccc(C)c7c(=O)oc(c34)c5c67)O[C@H](C)[C@H](O)[C@@H]2O)[C@@H]1O,-4.65%,–
CC1=CC(C)CC(C)OC(=O)CC(c2ccc(O)cc2)NC(=O)C(Cc2c(Br)[nH]c3ccccc23)N(C)C(=O)C(C)NC(=O)C(C)C1 (stereo not given),-14.2%,–
O=C1NC(=O)C(=Cc2ccc3c(c2)OC(F)(F)O3)S1,-25%,–
CC[C@H]1OC(=O)[C@H](C)[C@@H](O[C@H]2C[C@@](C)(OC)[C@@H](O)[C@H](C)O2)[C@H](C)[C@@H](O[C@@H]2O[C@H](C)C[C@H](N(C)C)[C@@H]2O)[C@](C)(OC)C[C@@H](C)C(=O)[C@H](C)[C@@H](O)[C@]1(C)O,-5.45%,–
Oc1ccc(C2CCN(c3ccnc4ccccc34)CC2)cc1O,–,15.3 µM (active)
O=C(O)CCNc1cc(N2CCc3ccccc3CC2)nc(-c2ccccn2)n1,4.09%,–
CNC(=O)Nc1ccc(Cl)c(Cl)c1,-32.1% [at 115 µM],–
CC(=O)O[C@H]1C(=O)[C@@]2(C)C([C@H](OC(=O)c3ccccc3)[C@]3(O)C[C@H](O)C(C)=C1C3(C)C)[C@]1(OC(C)=O)CO[C@@H]1C[C@H]2O (stereo not given in full),-19.8%,–
CC(=O)c1ccc[nH]1,-19.6% [at 115 µM],–
C/C=C1\NC(=O)[C@H](CC(N)=O)N(C)C(=O)C([C@@H](C)O)NC(=O)C(CCCc2ccc(OC)cc2)NC(=O)[C@H](C(C)C)NC(=O)/C(=C\C)NC(=O)[C@H](O)[C@@H](C[C@@H](O)CCCCCCC)NC(=O)[C@H](C)NC(=O)CN(C)C(=O)[C@H](CCC(N)=O)NC1=O (stereo not given in full),-30.9%,–
CC(=O)O[C@@]12CO[C@@H]1C[C@H](OC1OCC(O)C(O)C1O)[C@@]1(C)C(=O)[C@H](O)C3=C(C)[C@@H](OC(=O)[C@H](O)[C@@H](NC(=O)c4ccccc4)c4ccccc4)C[C@@](O)([C@@H](OC(=O)c4ccccc4)C12)C3(C)C (stereo not given in full),8.54%,–
COC(=O)c1cc(O)cc(OC)c1Oc1cc(C)cc(O)c1C(=O)O,-28.9%,–
COC(=O)C1CC23C=CCN4CCC5(c6ccccc6NC15C2C)C43 (stereo not given),-31.1%,–
C=C1C(C)C2C(Cc3ccccc3)NC(=O)C23C(OC(C)=O)C=CC(C)(O)CC(C)CC=CC3C1O (stereo not given),44.2%,–
CC(C)(O)CC[C@@H](O)[C@](C)(O)[C@H]1CC[C@@]2(O)C3=CC(=O)[C@@H]4C[C@@H](O)[C@@H](O)C[C@]4(C)[C@@H]3CC[C@]12C,1.21%,–
O=c1c(-c2ccc(O)cc2)coc2c(C3OC(CO)C(O)C(O)C3O)c(O)ccc12 (stereo not given),2.29%,–
C=CC(C)(C)c1[nH]cnc1/C=C1\NC(=O)C(C(C)C)NC1=O (stereo not given),-32.3%,–
C/C=C(\C)C(=O)N[C@@H](c1ccccc1)[C@@H](O)C(=O)O[C@H]1C[C@@]2(O)[C@@H](OC(=O)c3ccccc3)C3[C@](C)(C(=O)[C@H](O)C(=C1C)C2(C)C)[C@@H](O)C[C@H]1OC[C@@]31OC(C)=O (stereo not given in full),-37.7%,–
C=CC(C)(C)c1c2occc2c(O)c2ccc(=O)oc12,-5.23%,–
CCCCCOC(=O)Nc1nc(=O)n([C@@H]2O[C@H](C)[C@@H](O)C2O)cc1F (stereo not given in full),-25.9%,–

# Reference: PubChem BioAssay (NCATS)
